Results filed as inconclusive are left out. Entries that show only a call come without a potency. The source made the active and inactive calls. The call rests on the fitted dose curve; in most records, active means well fitted inhibition curve with a large enough effect; inconclusive means small, poorly fitted or top-dose-only effect; inactive means flat fitted curve, though single readings scatter.
What was measured:
Test in all cases: qHTS profiling for inhibitors of Plasmodium falciparum proliferation (AID 504749); further: nearly all actives have a fitted effect of over 60% in size
Conditions in all cases: P. falciparum in erythrocytes, SYBR Green DNA, 72 h; series mostly up to 28.7 µM
CP291 = test system: CP291
Procedure, shortened: (§1)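 Fluorescence of SYBR Green-bound parasite DNA, read at 485/535 nm, served as the growth measure. Infected erythrocytes were cultured with compound 72 h; artemisinin (0.29 uM) and DMSO wells defined the normalization range.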

CP297 = test system: CP297
Procedure, shortened: as §1

CP305 = test system: CP305
Procedure, shortened: as §1

CP315 = test system: CP315
Procedure, shortened: as §1

CP325 = test system: CP325
Procedure, shortened: as §1

CP329 = test system: CP329
Procedure, shortened: as §1

CP335 = test system: CP335
Procedure, shortened: as §1

DFO2036 = test system: DFO2036
Procedure, shortened: as §1

DIV17 = test system: DIV17
Procedure, shortened: as §1

Dd2 = test system: Dd2
Procedure, shortened: as §1

ECU = test system: ECU
Procedure, shortened: as §1

FAB9 = test system: FAB9
Procedure, shortened: as §1

GB4 = test system: GB4
Procedure, shortened: as §1

HB3 = test system: HB3
Procedure, shortened: as §1

ICS = test system: ICS
Procedure, shortened: as §1

JCK = test system: JCK
Procedure, shortened: as §1

N140 = test system: N140
Procedure, shortened: as §1

P93_24 = test system: P93_24
Procedure, shortened: as §1

DIV14 = test system: DIV14
Procedure, shortened: as §1

DIV30 = test system: DIV30
Procedure, shortened: as §1
Potency means the concentration at half of the fitted maximal effect.

| SMILES | Potency (CP291) | Potency (CP297) | Potency (CP305) | Potency (CP315) | Potency (CP325) | Potency (CP329) | Potency (CP335) | Potency (DFO2036) | Potency (DIV17) | Potency (Dd2) | Potency (ECU) | Potency (FAB9) | Potency (GB4) | Potency (HB3) | Potency (ICS) | Potency (JCK) | Potency (N140) | Potency (P93_24) | Potency (DIV14) | Potency (DIV30) |
| --- | --- | --- | --- | --- | --- | --- | --- | --- | --- | --- | --- | --- | --- | --- | --- | --- | --- | --- | --- | --- |
| Cc1ccc(C(C)C)cc2c(C)ccc1-2 | inactive | inactive | inactive | inactive | inactive | inactive | inactive | inactive | inactive | inactive | inactive | inactive | inactive | inactive | inactive | inactive | inactive | inactive |  |  |
| CCCCCCCCCCCCCCCCCCOCC(O)CO (stereo not drawn) | inactive | inactive | inactive | inactive | inactive | inactive |  | inactive | inactive | inactive | inactive | inactive | inactive | inactive | inactive | inactive | inactive | inactive | inactive | inactive |
| CCCCN(CCCC)CC(O)c1cc(Cl)cc2c1-c1ccc(Cl)cc1/C2=C/c1ccc(Cl)cc1 (stereo not drawn) | 0.0379 µM (active) | 0.0338 µM (active) | 0.107 µM (active) | 0.0536 µM (active) | 0.0426 µM (active) | 0.0478 µM (active) | 0.0239 µM (active) | 0.0126 µM (active) | 0.0135 µM (active) | 0.0089 µM (active) | 0.0056 µM (active) | 0.316 µM (active) |  | 0.0141 µM (active) | 0.0014 µM (active) |  | 0.0045 µM (active) | 0.0126 µM (active) |  | 0.0067 µM (active) |
| CNCCCC1c2ccccc2C=Cc2ccccc21 | inactive | inactive | inactive | inactive |  | inactive |  | inactive | 2.56 µM (active) |  | inactive | inactive |  | inactive |  | inactive | inactive |  |  |  |
| NCCNCCNCCN | inactive | inactive | inactive | inactive | inactive | inactive |  | inactive | inactive | inactive | inactive | inactive | inactive | inactive | inactive | inactive | inactive | inactive | inactive | inactive |
| COc1cc(C)c(Cc2cnc(N)nc2N)cc1OC | inactive | inactive | inactive | inactive | inactive | inactive | inactive | inactive | inactive | inactive | 5.01 µM (active) | 5.62 µM (active) | 3.79 µM (active) |  | inactive | inactive | inactive | inactive | inactive | inactive |
| [O-][n+]1cccc(CO)c1 | inactive | inactive | inactive | inactive | inactive | inactive | inactive | inactive | inactive | inactive | inactive | inactive | inactive | inactive | inactive | inactive | inactive | inactive | inactive | inactive |
| Nc1ncnc2c1ncn2[C@@H]1O[C@H](CO)[C@@H](O)[C@H]1O | inactive |  | inactive | inactive | inactive | inactive | inactive | inactive | inactive | inactive | inactive | inactive | inactive | inactive | inactive | inactive | inactive |  | inactive | inactive |
| Cc1cc2c(cc1S(N)(=O)=O)S(=O)(=O)CCC2 | inactive | inactive | inactive | inactive | inactive | inactive |  | inactive | inactive | inactive | inactive | inactive | inactive | inactive | inactive | inactive | inactive | inactive | inactive | inactive |
| O=C(O)c1ccccn1 | inactive | inactive | inactive | inactive | inactive | inactive |  | inactive | inactive | inactive | inactive | inactive | inactive | inactive | inactive | inactive | inactive | inactive |  | inactive |
| CCOc1ccc2ccccc2c1C(=O)N[C@@H]1C(=O)N2[C@@H]1SC(C)(C)[C@@H]2C(=O)O | inactive | inactive | inactive | inactive | inactive | inactive | inactive | inactive | inactive | inactive | inactive | inactive | inactive | inactive | inactive | inactive | inactive | inactive | inactive | inactive |
| CCCn1cnc2c1c(=O)n(CCCCC(C)=O)c(=O)n2C | inactive | inactive | inactive | inactive | inactive | inactive | inactive | inactive |  | inactive | inactive | inactive |  | inactive |  | inactive | inactive |  | inactive | inactive |
| COc1ccc2[nH]c(S(=O)Cc3ncc(C)c(OC)c3C)nc2n1 (stereo not drawn) | inactive |  | inactive | inactive | inactive | inactive |  |  | 4.78 µM (active) | 12.6 µM (active) | 6.31 µM (active) |  |  |  | 7.94 µM (active) |  | 6.31 µM (active) | 7.94 µM (active) | 3.38 µM (active) |  |
| Cc1c(O)cccc1C(=O)N[C@@H](CSc1ccccc1)[C@H](O)CN1C[C@H]2CCCC[C@H]2C[C@H]1C(=O)NC(C)(C)C |  |  | inactive |  |  | inactive |  |  |  | 11.2 µM (active) | 11.2 µM (active) | inactive |  | 10 µM (active) | 4.47 µM (active) |  | 7.94 µM (active) | 8.91 µM (active) | 16.9 µM (active) | 15.1 µM (active) |
| CC(C(O)c1ccc(O)cc1)N1CCC(Cc2ccccc2)CC1 (stereo not drawn) | 16.9 µM (active) |  | 15.1 µM (active) |  | 15.1 µM (active) |  | 10.7 µM (active) |  | 15.1 µM (active) | 8.91 µM (active) |  | inactive | 7.57 µM (active) |  |  |  |  | 11.2 µM (active) | 13.5 µM (active) |  |

From PubChem BioAssay (NCATS)
